# In ChEMBL document CHEMBL3988442, “University of Dundee, Small-Polar-MMV Screening Library” (2021):
# The whole screen tested about 48,000 compounds, of which about 13,000 (27%) showed an effect of 50% or more. Some of the results follow.
# Tested on: Wolbachia pipientis
# Assay: Anti-Wolbachia Cell-Based Screen
# Format: functional
# Parameters: scale not given: in the data most compounds retested in dose-response had high values
# Details: 5 µM
row,SMILES,Percent Effect [%]
1,CN(CCc1ccncc1)C1CCCN(Cc2noc(C3CC3)n2)C1 (centres undefined),107.5
2,O=C(NCCNc1cncc(Br)c1)c1ccc(O)cc1,-0.2825
3,CN(C)C(=O)N1CCN(Cc2cnc(-c3ccsc3)s2)CC1,-2.871
4,O=C(NCc1cccnc1)N1CCc2ncnc(NC3CC3)c2CC1.O=C(O)C(F)(F)F,96.91
5,Cn1c(C2CC2)nc2cc(NC(=O)C3CC=CC3)ccc21,-5.037
6,Cn1cc(N2CCC3(CCN(S(=O)(=O)C4CC4)C3)C2=O)cn1 (centres undefined),-13.56
7,Cc1ccc(CC(=O)Nc2ccc(CS(C)(=O)=O)c(F)c2)cc1,-3.383
8,Cn1c(C(=O)NC2CCCC2)nc2c1CCN(Cc1ccccc1)C2,4.267
9,CC(C)c1nn(C)c(N2CCOCC2)c1CNC(C)c1cccs1 (centres undefined),1.351
10,COC(=O)CCNC(=O)c1ccoc1CN1c2ccccc2CC1C (centres undefined),-5.639
11,Cn1cc2c(n1)C(CNCC1CCOCC1)OCC2.O=C(O)C(F)(F)F.O=C(O)C(F)(F)F (centres undefined),10.93
12,CS(=O)(=O)N1CC[C@H]2[C@H](C[C@@H](Cn3cncn3)N2CC2CC2)C1.O=C(O)C(F)(F)F,-10.6
13,O=C(Cc1ccccc1Br)NCC(=O)Nc1cn[nH]c1,-11.75
14,CCC(C(=O)NCc1csc(-c2ncccn2)n1)n1cccn1 (centres undefined),6.719
15,COc1ccc(CN2CCOC[C@H](OCCC(C)C)C2)cc1,0.3051
16,CC(C)C(C)(C#N)NC(=O)CN1CCCN(Cc2ccccc2F)CC1 (centres undefined),1.272
17,O=c1[nH]c(CCN2CCN(CC(F)(F)F)CC2)nc2ccccc12,-18.37
18,N#Cc1cccc(N2CCCC3(CCC(=O)N(C4CCCC4)C3)C2)n1 (centres undefined),106.1
19,Cc1ccc(S(=O)(=O)NC[C@H]2OC[C@@H](NCc3ccccc3)[C@@H]2O)cc1,-16.71
20,CCC(=O)Nc1ccc2c(ccn2CCOC)c1,8.893
21,CN(Cc1nnc(C2CC2)n1C)C1CCN(CCc2ccncc2)C1 (centres undefined),-12.03
22,CN(C)CCN1C(=O)CCC12CCN(C(=O)CC1CC1)CC2,92.35
23,CN(C)C(=O)N1CC2(CCNCC2)c2cc(Cl)ccc21.Cl,-23.53
24,O=C1CCCN1Cc1ncn2c1CN(C(=O)Cc1cccs1)CCC2,106.6

row,SMILES,Percent Effect [%]
1,CN(Cc1nc2ccccc2c(=O)[nH]1)C1CC(=O)N(C2CC2)C1=O (centres undefined),-0.4558
2,COc1ccccc1CC(=O)NCCCN1CCCC1C(=O)N(C)C (centres undefined),-7.215
3,Cc1nnc2n1CCN(CC(=O)NC(C)c1cc3ccccc3o1)C2 (centres undefined),-0.5236
4,CN1N=C(C(=O)N2CCCN(c3ncccc3C#N)CC2)CCC1=O,-11.38
5,O=C(c1cccnc1)N1CCOCC2(CCN(c3ncccn3)C2)C1 (centres undefined),104.1
6,O=C(NCCn1cccc1)C(c1ccccc1)N1CCCC1 (centres undefined),123.6
7,Cc1nccn1C1CCCN(C(=O)c2ccc(N(C)C)nn2)C1 (centres undefined),121.5
8,CN(C)C(C(=O)NC1(CO)CCCC1)c1ccc(F)cc1 (centres undefined),-4.7
9,CN1CC2(CCCN(C(=O)c3cnc4ccc(F)cc4c3O)C2)OC1=O (centres undefined),-10.25
10,Cc1nc(N2CCCC2)nc2c1CCN(C(=O)C1CCCC1)CC2,4.07
11,CCc1oc(C(=O)NCCc2nc(C(=O)O)cs2)cc1CN1CCCC1,10.42
12,CC1N(CC2CC2)C(=O)COC12CCN(Cc1nccs1)CC2.O=C(O)C(F)(F)F (centres undefined),-4.952
13,Cc1ccc(NC2CCN(C(=O)c3cnn(C(C)(C)C)c3)CC2)nn1,89.59
14,O=C1COc2c(cccc2C(=O)N2CCCCC2Cn2cccn2)N1 (centres undefined),-1.784
15,CN(C)CCN1C[C@@H]2OCCN(Cc3cnn(C)c3)[C@@H]2C1,-15.62
16,CO[C@@H]1CN(c2ccccc2)S(=O)(=O)[C@@]12CCN(C)C2,121.6
17,CN(C)C1Cc2ccccc2N(S(=O)(=O)c2ccccc2C#N)C1 (centres undefined),-15.96
18,Cn1c(CN2CCCCC2)nnc1C1CCCN(C(=O)CCC(N)=O)C1 (centres undefined),11.64
19,CCS(=O)(=O)N1CCC(OC)c2ccccc2N(CC(=O)NC)C(=O)C1 (centres undefined),115.1
20,Cc1oc(C)c(C(=O)NS(=O)(=O)c2ccc3c(c2)OCCCO3)c1C,0.6682
21,COCC(NC(=O)c1cc(NC(C)=O)ccc1Cl)c1ccnn1C (centres undefined),-14.74
22,COc1cc(C(=O)N2CCC(O)(CN3CCOCC3)C(C)(C)C2)ccn1 (centres undefined),1.548
23,CN(CC(=O)NCC(=O)Nc1ccc(F)cc1)Cc1cccs1,82.61
24,CN(C)c1ccc(CCCNC(=O)NCC(O)c2ccsc2)cc1 (centres undefined),3.16

row,SMILES,Percent Effect [%]
1,Cc1nc(C)n(C2CCCN(C(=O)c3ccc4c(c3)COC4)C2)n1 (centres undefined),-5.905
2,O=S(=O)(Cc1ccccc1CN1CCOCC(O)C1)c1ccccc1 (centres undefined),-4.778
3,CC1CCN(S(=O)(=O)N2CCc3sccc3C2)CC1,3.018
4,O=C(Cc1c[nH]c(=O)[nH]c1=O)N1CCC2(CCC(=O)N(C3CC3)C2)CC1,10.83
5,Cc1cc(CS(=O)(=O)NCC2CCCCC2)on1,-6.001
6,Cc1nc(C)n(CCCNc2ncnc(C)c2C)n1,-4.271
7,C=C1C(C)(C)[C@H]2CC[C@]1(C(=O)N1CCC(Cn3cc(CO)nn3)CC1)C2,87.91
8,Cc1cc(C(=O)NCC2OCCc3cn(CC4CC4)nc32)c(C)[nH]1 (centres undefined),99.34
9,CCC(NC(=O)c1cc(CC(C)C)nn1C)c1ccnn1C (centres undefined),9.016
10,CN(Cc1ccc(F)c(F)c1)C(=O)CCc1nc(-c2nnc[nH]2)no1,-9.092
11,CCc1nnsc1C(=O)N1CCCN(Cc2ccccc2)CC1,-10.59
12,CCOc1cc(C(=O)N2CCCC(c3cc(C(N)=O)[nH]n3)C2)ccn1 (centres undefined),-0.59
13,Cc1cnc(NC(=O)N2CCCC2)s1,11.08
14,O=c1ccc(-n2ccnc2)nn1CCNS(=O)(=O)c1ccc(Br)cc1,-0.5803
15,O=C(c1ccccc1-n1cccn1)N1CCCN(c2cccnn2)CC1,-6.198
16,O=C(CCn1cncn1)N1C[C@H]2CC[C@@H]1CN(Cc1cccnc1)C2,2.407
17,c1ncc2c(n1)CN(c1ncnc3[nH]ccc13)CC2,97.2
18,CC[C@@]1(O)CCN(C(=O)c2ccc(OC(F)F)cc2)C[C@H]1O,-4.955
19,CCCN1CCCn2nc(CNS(=O)(=O)c3ccc(C)cc3)cc2C1,-4.266
20,Cn1cc(C(=O)N[C@H]2CN(Cc3nccs3)[C@@H]3CCCO[C@H]23)cn1.O=C(O)C(F)(F)F,-3.983
21,Cc1noc(CN2CCCC(Cn3nc(C)nc3C)C2)n1 (centres undefined),104.9
22,Cc1cc(CCCC(=O)NC2CCN(C)C2=O)c(C)s1 (centres undefined),-2.482
23,CCn1nc2c(cc1=O)CN(CC(=O)N(C)c1nccs1)CC2,-28.1
24,CNC(=O)CN1CCO[C@H]2CN(C(=O)C3CC3)C[C@H]21.O=C(O)C(F)(F)F,8.052

row,SMILES,Percent Effect [%]
1,Cc1ccc(CC(=O)NCC(O)c2cccc(C(F)(F)F)c2)cn1 (centres undefined),-12.46
2,Cc1noc(C)c1CN(C)Cc1csc(-c2ccccc2F)n1,6.793
3,Cc1[nH]c(=O)sc1S(=O)(=O)N1CCCC1C(=O)NC1CC1 (centres undefined),0.9374
4,O=C(COCc1ccccc1)Nc1ccccn1,-24.26
5,COCCn1cc(NCc2cccc3cn[nH]c23)cn1,-36.74
6,CC(NC(=O)CCC1CCCCC1)c1nnc2n1CCC2 (centres undefined),97.89
7,CO[C@@H]1CCN(Cc2nccs2)C[C@@H]1Cc1cccc(C)c1.O=C(O)C(F)(F)F,-16.54
8,CCCc1noc(CCC(=O)N2CCCCC2Cn2cc(C)cn2)n1 (centres undefined),117.6
9,Cc1noc(C2CCC3(CCN(C(=O)c4cc(C5CC5)on4)CC3)O2)n1 (centres undefined),104.1
10,CNC(=O)c1cnc2c(C)csc2c1,142.5
11,Cc1ccc(Cl)cc1NS(=O)(=O)c1cc(C(N)=O)n(C)c1,-91.07
12,CC(C)c1noc(CN2CCN(C(=O)c3ccccc3F)CC2)n1,4.935
13,Cc1cnc(C(=O)N2CCCCC2c2ccc(CN(C)C)cc2)cn1 (centres undefined),6.216
14,CCOc1ccnc(N2CCN(C(=O)c3ccn(C)c(=O)c3)CC2)n1,88.48
15,CCS(=O)(=O)N1CCc2ccc(NC(=O)Nc3ccccc3)cc21,185.4
16,CN(Cc1nnc(C2CC2)n1C)C1CCN(Cc2ccccc2F)C1 (centres undefined),2.374
17,O=C(c1ccc(-n2cccn2)cc1Cl)N1CCCC(O)(CO)C1 (centres undefined),-12.88
18,Cc1cccc(N2CC[C@@H]3[C@@H](CO[C@H]3CNS(C)(=O)=O)C2)n1,-14.44
19,COc1ccc2c(c1)CCCN2Cc1nc2c(cnn2C)c(=O)[nH]1,-6.912
20,CC(C)C(=O)N1CCCC(Cc2ncccn2)C1 (centres undefined),110.8
21,CCN(C(=O)Cc1ccc(NCc2ncc[nH]2)cc1)c1ccccc1,-2.92
22,CCN1CCN(CCNC(=O)c2sc(C(C)C)nc2C)CC1,114.4
